# Shown are actives, neighbours in structure and some others; about 4% of the full set was active somewhere.
# FBA Mtb inh = Mtb fructose-bisphosphate aldolase inhibition | purified M. tuberculosis FBA, fluorescence read-out | 360,000 compounds, 2.3% hits | P9WQA3 | inhibition, % at 1 µM;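 note: 0% = vehicle and 100% = reference inhibitor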
# RecA intein inh = blocks M. tuberculosis RecA intein splicing; P9WHJ3; cell-free RecA intein splicing, fluorescence; inhibition, % (test concentration not listed); 290,000 compounds, 0.75% hits; AID 2221; in the data active = inhibition above about 30%;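 note: 0% = vehicle wells and 100% = reference inhibitor control wells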
# Mtb UGM inh = inhibitors of M. tuberculosis UDP-galactopyranose mutase; inhibition, % at 10 µM; purified UGM, fluorescence polarization probe displacement; 320,000 compounds, 0.06% hits; in the data active = inhibition above about 10%, passing the limit was not always enough
# Target sequence (P9WIQ1 whole entry, looked up): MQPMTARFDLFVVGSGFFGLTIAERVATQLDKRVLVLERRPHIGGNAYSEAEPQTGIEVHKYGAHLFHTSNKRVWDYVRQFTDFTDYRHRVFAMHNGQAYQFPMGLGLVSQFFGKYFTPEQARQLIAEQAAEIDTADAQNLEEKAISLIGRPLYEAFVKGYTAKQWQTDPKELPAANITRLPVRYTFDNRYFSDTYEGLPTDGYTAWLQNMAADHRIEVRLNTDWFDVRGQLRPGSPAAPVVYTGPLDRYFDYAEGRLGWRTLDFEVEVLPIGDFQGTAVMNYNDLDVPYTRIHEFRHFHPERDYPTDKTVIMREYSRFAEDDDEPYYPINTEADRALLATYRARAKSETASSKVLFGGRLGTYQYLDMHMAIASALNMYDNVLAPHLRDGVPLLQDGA
# Rv3671c inh = inhibits the M. tuberculosis serine protease Rv3671c. inhibition, % at 5.96 µM. P9WHR9. 320,000 compounds, 0.048% hits; in the data active = inhibition above about 38%;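 note: extracellular domain of Rv3671c used as enzyme; 0% = enzyme with DMSO and 100% = no enzyme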
# Mtb betalactam = beta-lactam sensitization of Mtb H37Rv. inhibition, % at 25 µM. 330,000 compounds, 0.27% hits. M. tuberculosis H37Rv growth with meropenem, percent inhibition; call rule not given here;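 note: growth measured after seven days incubation then overnight dye step; 0% = bacteria only wells and 100% = bacteria with antibiotic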
# GDH-TPI counter-1 = counter-screen for M. tuberculosis FBA inhibitors: GDH-TPI coupled enzymes; GDH-TPI coupled enzyme counterscreen, NADH absorbance; inhibition, % at 4.8 µM; 360,000 compounds, 1.2% hits; in the data active = inhibition above about 30%;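 note: 0% = DMSO wells and 100% = wells lacking the enzyme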
# Mtb FBA inh conf = confirmation of M. tuberculosis fructose-bisphosphate aldolase inhibitors; 5,600 compounds, 78% hits; purified M. tuberculosis FBA, fluorescence read-out; inhibition, % at 1 µM; shares compounds with FBA Mtb inh; AID 651616;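 note: 0% = vehicle wells and 100% = reference inhibitor wells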
# GDH-TPI counter-2 = counter-screen for M. tuberculosis FBA inhibitors: GDH-TPI coupled enzyme inhibition. shares compounds with FBA Mtb inh. GDH-TPI coupled enzyme counterscreen, fluorescence. inhibition, % at 1 µM. 5,600 compounds, 81% hits; in the data active = inhibition above about 10%
# Active calls of the source: *; ? = inconclusive; nt = not tested or not shown; + = active, no number. Cut-off read from the data, not from the text of the source, unless noted: active = inhibition above about 27%; inactive = the rest.
SMILES,FBA Mtb inh,RecA intein inh,Mtb UGM inh,Rv3671c inh,Mtb betalactam,GDH-TPI counter-1,Mtb FBA inh conf,GDH-TPI counter-2
CC[C@@H]1C(c2cccc(Cl)c2)=NN(c2ccc(Br)cc2)[C@H]1C(=O)N1CCOC1=O,55.3*,nt,nt,nt,nt,14.6,60.1*,43.4*
CCOC(=O)C1=C(C)Nc2ccccc2N/C1=N\S(=O)(=O)c1cc(C(=O)O)ccc1Cl,-1.3,nt,3.6,-11.8,-1.8,5.6,nt,nt
O=C(Nc1ccc(Oc2ccccc2)cc1)c1ccc2sc([C@H]3C[C@H](O)[C@@H](CO)O3)nc2c1,-5.1,nt,nt,nt,nt,8.0,nt,nt
COc1ccc(-c2nc(NC(=O)CSc3nnc(C)s3)ns2)cc1,41.2*,1.3,0.8,-2.5,32.8,10.2,4.5,-3.9
COc1cc2cc(CCO)oc(=O)c2cc1OC,7.2,nt,4.4,1.2,4.0,6.8,nt,nt
CCn1c(=O)c2cc(C(=O)N(C)CC(OC)OC)sc2c2ccccc21,35.2*,0.7,-2.3,-10.3,-10.6,21.4,+,+
CN(C)CCN(Cc1cc2cc3c(cc2[nH]c1=O)OCO3)C(=S)NCc1ccco1,32.4*,3.4,1.1,2.6,-6.7,25.2,77.1*,52.3*
O=c1c2ccccc2nc2n1CCc1c-2[nH]c2ccccc12,7.0,nt,-0.6,-2.1,-0.7,23.7,nt,nt
COc1ccc(C(c2nnnn2C(C)C)N2CCN(C(=O)c3ccco3)CC2)cc1 (stereo unspecified),-0.5,0.2,-0.4,7.3,-0.1,1.1,nt,nt
Cc1ccc(C2=CC(c3ccc(C)cc3)n3ncnc3N2)cc1 (stereo unspecified),34.9*,-90.7,2.3,-16.1,46.0,12.6,118.8*,95.3*
CCCCN(CCCNC(=O)CN1C(=O)COc2ccc(S(=O)(=O)N3CCC(C)CC3)cc21)Cc1ccccc1,0.6,-0.5,-1.9,-1.5,4.6,-1.7,nt,nt
O=C(CCN1C(=O)S/C(=C\C=C\c2ccccc2)C1=O)Nc1ccc(O)cc1,-0.9,5.7,1.5,-9.2,17.9,25.2,nt,nt
CCOC(=O)Nc1ccc2c(COC(=O)c3ccccc3O)cc(=O)oc2c1,56.4*,-0.3,-0.6,-6.0,14.7,20.0,37.8*,32.1*
CC/C(=N\N=C(/CC)c1ccccc1N)c1ccccc1N,-1.0,0.1,-0.5,-0.7,-4.7,4.1,nt,nt
Cc1cccc(Oc2nc3ccccn3c(=O)c2/C=C(\C#N)C(=O)NC2CCS(=O)(=O)C2)c1 (stereo unspecified),17.9,-33.0,1.9,-7.1,-2.4,3.3,nt,nt
COc1ccc(OC)c2nc(-c3ccc4c(c3)OCO4)ccc12,7.6,-3.4,-1.7,-6.2,nt,8.8,nt,nt
C[C@@H]1CN([C@H](C)CO)C(=O)CCCn2cc(nn2)CO[C@H]1CN(C)C(=O)Nc1ccc2c(c1)OCO2,-2.6,nt,nt,nt,nt,-2.1,nt,nt
Cc1cccn2c(=O)c3cc(C(=O)N4c5ccccc5CC4C)n(C)c3nc12 (stereo unspecified),0.1,-4.9,0.5,0.4,-8.3,7.7,nt,nt
CCOC(=O)NN1C(=O)c2ccccc2NC1c1ccccc1 (stereo unspecified),39.5*,-13.0,-4.0,3.9,-3.0,7.8,+,+
C=CCn1c(SCC(=O)Nc2ccc(-c3nc4ccc(C)cc4s3)cc2)nnc1-c1ccccc1,41.0*,-0.7,-3.3,-7.7,-2.3,11.2,+,+
Cc1ccc(S(=O)(=O)N2C[C@H]3[C@H]4C(=O)N(C)C(=O)[C@H]4CC(=O)[C@H]3[C@@H]2c2ccccc2Cl)cc1,0.0,nt,nt,nt,nt,nt,nt,nt
COc1cc(OC)cc(-c2oc3cccnc3c2C#CCCO)c1,41.9*,3.6,1.5,-9.7,10.3,10.8,-4.9,-5.0
O=C(Cn1cc(COc2ccc(Br)cc2)nn1)c1ccc(O)cc1,-0.2,nt,nt,nt,nt,29.2,nt,nt
CCc1ccc(C(=O)COC(=O)CNC(=O)C2CCCCC2)cc1,3.8,nt,nt,nt,nt,11.0,nt,nt
CC1(C(=O)Nc2cccnc2)Cc2c(-c3ccc4c(c3)OCO4)ccnc2O1 (stereo unspecified),36.7*,nt,nt,nt,nt,7.1,43.4*,29.9*
SMILES,FBA Mtb inh,RecA intein inh,Mtb UGM inh,Rv3671c inh,Mtb betalactam,GDH-TPI counter-1,Mtb FBA inh conf,GDH-TPI counter-2
COc1cc2c(cc1OC)CC[N+](C)=C2,95.0*,-41.9,-1.8,-8.8,-2.6,14.7,111.5*,76.5*
O=C(NCCN1CCOCC1)c1cc(-c2ccc(Cl)s2)nc2ccccc12,92.6*,-3.2,-1.2,-6.4,-0.4,21.1,148.4*,116.0*
CCOC(=O)Cc1c(C)nc2c(-c3ccccc3)c(-c3ccccc3)[nH]n2c1=O,71.5*,1.5,nt,3.6,52.8,15.7,57.8*,41.0*
Cc1ccc(C)c(-c2nnc(NC(=O)CCS(=O)(=O)c3ccc(F)cc3)o2)c1,4.8,0.1,-3.3,0.7,-3.0,0.0,nt,nt
Cc1cc(C)n2cc(COc3ccccc3)nc2n1,70.6*,-4.1,-0.8,-6.6,3.2,7.0,83.0*,60.9*
COCCNC(=O)c1cc2c(-c3ccccc3F)nn(C)c2s1,35.1*,1.3,-0.5,-22.2,1.1,15.9,116.9*,88.0*
CC1(C(=O)Nc2cccc3ccccc23)CCN1C(=O)C1(c2ccccc2)CCCC1 (stereo unspecified),5.9,nt,nt,nt,nt,3.5,nt,nt
COc1ccc(CN(C)S(=O)(=O)c2ccc3c(c2)OCCO3)cc1,-2.4,1.7,0.2,8.0,?,4.8,nt,nt
CC(=O)c1ccc([N+](=O)[O-])cc1,1.7,nt,1.0,-1.2,-5.1,0.0,nt,nt
CN(C)Cc1c(O)ccc2c(=O)c(-c3ccc(Cl)cc3)coc12,45.7*,nt,-0.5,-4.2,1.3,21.4,42.8*,30.5*
CCOC(=O)c1ccc[n+](CC(=O)c2ccc(NC(=O)c3ccccc3)cc2)c1,0.0,-0.4,0.0,-15.6,-0.8,3.1,nt,nt
COc1ccc(C(CNC(=O)C(C)Oc2ccc(Br)cc2)N2CCCCC2)cc1 (stereo unspecified),-1.9,nt,1.7,-0.6,-1.2,-3.5,nt,nt
COc1ccc(-c2nnc(-c3ccccc3)o2)cc1OC,30.8*,0.1,0.8,-2.3,-2.3,1.4,148.6*,106.9*
Cc1ccc(Cn2c(=N)c(S(=O)(=O)c3ccc(Br)cc3)cc3c(=O)n4ccccc4nc32)cc1,1.7,0.4,1.5,3.2,-12.0,1.7,nt,nt
COCCNC(=O)c1cc(-c2ccc(-c3ccccc3)cc2)nc2ccccc12,107.6*,2.7,-1.2,-20.4,11.2,16.8,+,+
COc1ccc(C(=O)c2ccccc2)cc1CN1CCOCC1,5.6,nt,nt,nt,nt,3.9,nt,nt
COCCNC(=O)/C(C#N)=C/c1c(N2CCCCCC2)nc2ccccn2c1=O,86.8*,-1.9,0.3,-8.5,?,25.0,45.4*,47.4*
COc1ccc(CC(=O)OC(C)C(=O)NC2CCCCC2C)cc1 (stereo unspecified),-1.0,nt,nt,nt,nt,-1.8,nt,nt
Cc1oc(C(=O)O)cc1COc1ccc2c3c(c(=O)oc2c1)CCC3,38.1*,-1.6,-0.1,1.4,0.3,26.6,55.3*,44.1*

# Compound activity from PubChem BioAssay.
